Growth data for 17 compounds are collected here from PubChem BioAssay (NCI).

Test systems include T-47D breast; BT-549 breast; MDA-MB-435 melanoma; SW-620 colon; MCF7 breast; HCT-116 colon; KM12 colon; HCC-2998 colon.
Common to all, as to assay: NCI-60 one-dose screen, 48 h (100 = growth as untreated, 0 = no growth, -100 = all killed)
Common to all, as to conditions: 10 µM

SMILES strings stand for the structures. This is part of a sample that, as a whole, favours compounds with a hit. Of some 83,000 tested, about 20% had one in any assay.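 For each line, cells grew in 96-well plates with the test compound present at a single concentration for 48 hours.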 Unmarked numbers belong to inactive results. Active and inactive are the calls of the source. The calls were made as follows: active = growth percent below 10; inactive = the rest.

On to `COc1cc(NC(=O)C2=C(N3CCOCC3)/C(=C/c3ccc(Cl)cc3)CC2)cc(OC)c1OC`, for which the growth in the assay with T-47D breast is 71.1%; in the assay with BT-549 breast it was 103%; with MDA-MB-435 melanoma it was 75.3%; in the assay with SW-620 colon, 100%; with MCF7 breast, 73.3%; in the assay with HCT-116 colon, 65.7%. In addition, the growth in the assay on KM12 colon was 97.3%.
Turning to `COc1cc2cc(Oc3ccc(NC(=O)c4ccc(Cl)c(C(F)(F)F)c4)cc3)c(C)nc2cc1OC`, the growth was 82.8% in the assay with T-47D breast; 20.8% in the assay on BT-549 breast; 25.7% in the assay on MDA-MB-435 melanoma; 34.2% with SW-620 colon; 24.8% with MCF7 breast; 8.43% (active) in the assay on HCT-116 colon. In addition, in the assay with KM12 colon, the growth was 19.7%.
On to `Cc1cc(NC(=O)c2ccc(C)c(Nc3nccc(-c4cccnc4)n3)c2)cc(-n2cnc(C)c2)c1`, for which the growth in the assay with T-47D breast was -4.71% (active); with BT-549 breast, 41.1%; with MDA-MB-435 melanoma it was 12.2%; in the assay on SW-620 colon it was 50.2%; in the assay on MCF7 breast, 24.4%; in the assay with HCT-116 colon, -64.1% (active). Moreover, the growth in the assay on KM12 colon was 35.1%.
Regarding `CC(C)c1ccc(C(C)C(=O)N(CC2=C(C(C)c3ccccn3)c3ccccc3C2)C(C)C)cc1` (stereo not drawn), the growth is 13.3% in the assay on T-47D breast; 69.6% in the assay with BT-549 breast; 44.1% with MDA-MB-435 melanoma; 31.3% in the assay on SW-620 colon; 19.9% in the assay on MCF7 breast; 11.1% in the assay on HCT-116 colon. For the same compound, the growth with KM12 colon was 37.5%.
As for `Cc1ccc(C(=O)C2C(=O)C3CCC2C3)cc1` (stereo not drawn), the growth with T-47D breast is 108%; in the assay on BT-549 breast, 105%; in the assay on MDA-MB-435 melanoma it was 100%; in the assay with SW-620 colon it was 104%; with MCF7 breast it was 97.5%; in the assay on HCC-2998 colon, 106%.
As to `Cc1ccc(C)c(COc2cc(NC(=O)c3ccc4c(c3)OCO4)ccc2N(C)S(C)(=O)=O)c1`, the growth in the assay on T-47D breast is 8.82% (active); with BT-549 breast, 27.5%; in the assay with MDA-MB-435 melanoma, -15% (active); in the assay with SW-620 colon it was 28.7%; with MCF7 breast it was 11.1%; in the assay with HCT-116 colon it was -34.1% (active). Besides, in the assay on KM12 colon, the growth is -10.9% (active).
As for `COc1ccc2c(c1)C(=O)/C(=C/c1cccc(OCC(=O)c3ccc([N+](=O)[O-])cc3)c1)CO2`, the growth with T-47D breast was 50.3%; with BT-549 breast, -34.5% (active); in the assay on MDA-MB-435 melanoma, 24.4%; in the assay with SW-620 colon, -89% (active); in the assay with MCF7 breast it was -35.9% (active); in the assay on HCT-116 colon, -74.2% (active). Besides, the growth in the assay on KM12 colon is -87.9% (active).
For `COc1cc2cc(Oc3ccc(NC(=O)c4ccccc4)cc3)c(C)nc2cc1OC`, the growth in the assay with T-47D breast was 79.8%; in the assay with BT-549 breast, 82.3%; in the assay with MDA-MB-435 melanoma, 104%; in the assay on SW-620 colon, 109%; in the assay with MCF7 breast, 78.7%; in the assay with HCT-116 colon, 87.1%. Besides, the growth with KM12 colon was 94.5%.
Consider `C[C@]12CCC3c4ccc(O)cc4C[C@@H](CCCCCCCCCS(=O)CCCC(F)(F)C(F)(F)F)C3C1CC[C@@H]2O` (stereo partly drawn), for which the growth was 41.2% with T-47D breast; 86.1% in the assay on BT-549 breast; 88.8% in the assay on MDA-MB-435 melanoma; 97.1% in the assay with SW-620 colon; 15.9% in the assay with MCF7 breast; 71.4% with HCT-116 colon. In the assay on KM12 colon, the growth was 80.4%.
For `CCOc1ccccc1/C=N/N1CCCCCC1`, the growth was 99.1% in the assay with T-47D breast; 103% in the assay with BT-549 breast; 114% with MDA-MB-435 melanoma; 96.1% with SW-620 colon; 79.2% in the assay on MCF7 breast; 100% with HCT-116 colon. Also, the growth with KM12 colon is 106%.
On to `Clc1ccc(/C=C2\CCCC3C2=Nc2ccccc2NC3c2ccc(Cl)cc2)cc1` (stereo not drawn), for which the growth was 104% with T-47D breast; 83% in the assay with BT-549 breast; 11.9% in the assay on MDA-MB-435 melanoma; 41.5% in the assay on SW-620 colon; 35.8% with MCF7 breast; -87% (active) with HCT-116 colon. The growth in the assay with KM12 colon was 17.3%.
With `COc1cc(/C=C/c2cc(/C=C/c3ccc(O)c(OC)c3)[nH]c(=O)n2)ccc1O`, the growth in the assay on T-47D breast was 59.1%; in the assay on BT-549 breast, 55%; in the assay on MDA-MB-435 melanoma, 56.9%; in the assay on SW-620 colon, 43.6%; in the assay with MCF7 breast, 52.1%; with HCT-116 colon, 34.7%. In addition, the growth in the assay with KM12 colon was 29.3%.
`CCOC(=O)CSc1nc(-c2cc(OC)ccc2OC)cc(-c2ccc(OC)cc2)c1C#N`: the growth was 65.6% with T-47D breast; 86% in the assay on BT-549 breast; 86.6% in the assay with MDA-MB-435 melanoma; 92.1% with SW-620 colon; 71.7% in the assay with MCF7 breast; 67.3% with HCT-116 colon. Moreover, the growth with KM12 colon was 71.3%.
`COc1cc(C2C(C#N)=C(N)Oc3cc(O)ccc32)cc(OC)c1OC` (stereo not drawn): the growth in the assay with T-47D breast was 16%; in the assay on BT-549 breast it was 58.5%; with MDA-MB-435 melanoma it was -44.9% (active); in the assay on SW-620 colon it was 21.4%; in the assay on MCF7 breast, 19.9%; in the assay with HCT-116 colon, 17.8%. Also, in the assay with KM12 colon, the growth was 15.8%.
Take `COc1ccc(-c2nn(-c3cccc(Cl)c3)cc2/C=C2\NC(=S)N(c3ccc(Cl)cc3)C2=O)cc1`: the growth in the assay on T-47D breast is 11.9%; in the assay with BT-549 breast, -13% (active); with MDA-MB-435 melanoma, 7.26% (active); in the assay with SW-620 colon, 40.8%; in the assay with MCF7 breast it was 19.3%; in the assay with HCT-116 colon it was 0.814% (active). Also, in the assay on KM12 colon, the growth was 26.6%.
On to `CCOC(=O)c1cc(C(=O)c2cc(OC)cc(OC)c2)n2nc(C)ccc12`, for which the growth is 43.9% in the assay on T-47D breast; 48.7% in the assay on BT-549 breast; -16.2% (active) with MDA-MB-435 melanoma; 17.8% in the assay with SW-620 colon; 20.8% in the assay with MCF7 breast; 25.2% in the assay on HCT-116 colon. For the same compound, the growth with KM12 colon was 29.4%.
On to `COc1ccc(C(=O)CSc2nc(-c3cc(OC)ccc3OC)cc(-c3ccc(OC)cc3)c2C#N)cc1`, for which the growth in the assay with T-47D breast was 85.7%; in the assay with BT-549 breast, 89.9%; in the assay on MDA-MB-435 melanoma it was 100%; in the assay on SW-620 colon, 110%; with MCF7 breast, 101%; in the assay on HCT-116 colon, 94%. Besides, the growth in the assay with KM12 colon is 92.1%.
